# The panel holds about 83,000 compounds, 20% with a hit somewhere; the sample as a whole holds those more often.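 Compound tested at a single concentration for 48 hours in 96-well plates; a percent growth value below 10 was scored as active.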 Values without a mark were called inactive. Active and inactive are the calls of the source.
# Tests used:
# Assay in all cases: NCI-60 one-dose screen, 48 h (100 = growth as untreated, 0 = no growth, -100 = all killed)
# Conditions in all cases: 10 µM unless noted
# SK-MEL-2 melanoma = system: SK-MEL-2 melanoma
# EKVX NSCLC = system: EKVX NSCLC
# SN12C renal = system: SN12C renal
# UO-31 renal = system: UO-31 renal
# TK-10 renal = system: TK-10 renal
# ACHN renal = system: ACHN renal
# CAKI-1 renal = system: CAKI-1 renal
# A498 renal = system: A498 renal
# CCRF-CEM leukemia = system: CCRF-CEM leukemia
# MOLT-4 leukemia = system: MOLT-4 leukemia
# SR leukemia = system: SR leukemia
# RPMI-8226 leukemia = system: RPMI-8226 leukemia
# OVCAR-8 ovarian = system: OVCAR-8 ovarian
# OVCAR-5 ovarian = system: OVCAR-5 ovarian
# OVCAR-4 ovarian = system: OVCAR-4 ovarian
# SK-OV-3 ovarian = system: SK-OV-3 ovarian
# IGROV1 ovarian = system: IGROV1 ovarian
# OVCAR-3 ovarian = system: OVCAR-3 ovarian
# NCI/ADR-RES ovarian = system: NCI/ADR-RES ovarian
# HS 578T breast = system: HS 578T breast
SMILES,growth (SK-MEL-2 melanoma) [%],growth (EKVX NSCLC) [%],growth (SN12C renal) [%],growth (UO-31 renal),growth (TK-10 renal) [%],growth (ACHN renal),growth (CAKI-1 renal) [%],growth (A498 renal),growth (CCRF-CEM leukemia),growth (MOLT-4 leukemia),growth (SR leukemia),growth (RPMI-8226 leukemia),growth (OVCAR-8 ovarian) [%],growth (OVCAR-5 ovarian) [%],growth (OVCAR-4 ovarian) [%],growth (SK-OV-3 ovarian) [%],growth (IGROV1 ovarian),growth (OVCAR-3 ovarian) [%],growth (NCI/ADR-RES ovarian) [%],growth (HS 578T breast) [%]
O=C(/C=C/c1ccco1)c1ccc(Nc2ccnc3cc(Cl)ccc23)cc1,86.5,85.2,90.6,94.8%,116,96.5%,96,33.6%,45.1%,10.8%,-50.4% (active),-34.9% (active),81.3,70.2,103,108,120%,78.7,73.9,
O=C(CN1C(=O)c2ccccc2S1(=O)=O)Nc1nc(-c2cc3ccccc3oc2=O)cs1,107,102,97.2,91%,137,103%,100,98%,104%,110%,109%,108%,101,106,110,106,99.1%,113,103,
O=C1c2ccccc2C(=O)c2cc(Cn3c[n+](Cc4ccc5ccccc5c4)c4ccccc43)ccc21,51.2,73.9,47.8,72.8%,67.8,92.4%,40.5,77.8%,22.1%,28.1%,38.1%,2.45% (active),41.4,59.3,47.2,83.2,3.66% (active),34.9,91.1,62.2
Fc1ccc(/C=C/c2cc(/C=C/c3ccc(F)cc3)n(-c3cc(F)cc(F)c3)n2)cc1,90.8,92.3,102,82.8%,82.5,99%,90.6,95.6%,3.7% (active),103%,87.5%,73.8%,112,95.2,107,97.4,90.3%,108,101,114
O=C1c2c(c3c4cc(F)ccc4oc3c3[nH]c4ccccc4c23)C(=O)N1O,78,62.3,28.1,8.37% (active),102,0.963% (active),16.9,-6.56% (active),5.67% (active),-22.5% (active),9.66% (active),26.2%,50.8,100,61.4,55.7,25.6%,25.5,45.6,65.2
CNC(=O)c1cc(Oc2ccc3nc(NC(=O)Nc4ccc(F)cc4F)sc3c2)ccn1,74.7,89.8,69.2,91.4%,93.5,60.6%,88.4,10.9%,89.7%,82.4%,80.4%,72.9%,45.1,95.2,34.2,76.3,84.2%,74.7,45.5,
COc1cccc(CNc2nnc(C)c(C)n2)c1O,106,104,96.7,91.6%,108,110%,100,95.3%,101%,109%,102%,100%,99.2,108,103,87,107%,110,104,108
CCN(CC)CCN1C(=O)c2c(c(C)c3c(oc4cc(OC)ccc43)c2C)C1=O,101,93.5,32.2,-43.7% (active),100,51%,78.2,108%,-10.9% (active),61.1%,29.3%,88.1%,90.6,94.2,73.8,115,42.2%,112,86.2,118

# — PubChem BioAssay (NCI)
